From PubChem BioAssay AID651899 (Broad Institute, 2012)
Results with a measured potency or affinity are listed apart. Activity calls are given as the source filed them. How the calls were made is not given here.

Experiment: HEK293 cell viability loss – plate reader, cherry-pick, cytotoxicity control, dose response (AID 651899);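 further: cells exposed to compound for 48 hours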
Settings: series mostly up to 26 µM

Q: For `O=C(Nc1ccc(NS(=O)(=O)c2ccccc2)cc1)c1cccnc1`, which outcome is on record?
A: inactive

Q: For `COc1cc(-c2nc3ccccc3nc2-c2ccc(O)c(OC)c2)ccc1O`, which outcome is on record?
A: inactive

Q: For `CCN(CC)CCNC(=O)c1cn(CC)c2ccc(S(=O)(=O)N3CCc4ccccc4C3)cc2c1=O`, which outcome is on record?
A: inactive

Q: With `CC(=O)c1ccc(C(=O)NC2CCCN(Cc3ccccc3F)C2)s1` (stereo unspecified) as the compound, how does the outcome read?
A: inactive

Q: Which outcome does the source give for `CN1c2ccc(-c3cccc(C#N)c3)cc2[C@H]2[C@H](CCN2C(=O)CC2CC2)[C@H]1CO` here?
A: inactive

Q: Which outcome does the source give for `COc1ccc(-c2ccc3c(c2)[C@H]2[C@H](CCN2C(=O)Cc2cccnc2)[C@H](CO)N3C)cc1` here?
A: inactive

Q: With `Cc1cc(C)n2nc(C(=O)Nc3cccnc3)nc2n1` as the compound, how does the outcome read?
A: inactive

Q: With `COc1ccc(NC(=O)c2ccc(Cl)nc2)cc1S(=O)(=O)N1CCOCC1` as the compound, how does the outcome read?
A: inactive

Q: For `O=C1CCCc2c1cc(C(=O)NCc1ccco1)c(=O)n2-c1ccc(Cl)cc1`, which outcome is on record?
A: inactive

Q: For `O=C(CSc1nncs1)N1c2ccccc2Sc2ccccc21`, which outcome is on record?
A: inactive

Q: Which outcome does the source give for `O=C(O)CCS(=O)(=O)c1nc(-c2cccs2)cc(C(F)(F)F)n1` here?
A: inactive

Q: Which outcome does the source give for `CC(Oc1ccc2ccc(=O)oc2c1)C(=O)N1CCOCC1` (stereo unspecified) here?
A: inactive

Q: Which outcome does the source give for `Cc1cc(C(=O)NC2CC(C)(C)Cc3c2cnn3-c2cccc(F)c2)nn1C` (stereo unspecified) here?
A: inactive

Q: For `N#Cc1ccc(-c2ccc3c(c2)[C@@H]2[C@@H](CCN2C(=O)c2ccc(F)cc2)[C@@H](CO)N3)cc1`, which outcome is on record?
A: inactive

Q: Which outcome does the source give for `O=C(c1cccc(F)c1)N1CC[C@@H]2[C@H]1c1cc(-c3cccc(F)c3)ccc1N[C@@H]2CO` here?
A: inactive

Q: Which outcome does the source give for `COc1ccc(C(=O)C2CCCN(C(=O)c3ccc(C(C)=O)s3)C2)c(C)c1` (stereo unspecified) here?
A: inactive

Q: With `CC(=O)c1ccc(N2CCN(S(=O)(=O)c3c(C(=O)N4CCCC4)c(C)n(C)c3C)CC2)cc1` as the compound, how does the outcome read?
A: inactive

Q: For `O=C(C[C@H]1C[C@H]2c3cc(NC(=O)c4cccnc4)ccc3O[C@H]2[C@H](CO)O1)NCc1ccccn1`, which outcome is on record?
A: inactive

Q: With `O=C(c1cccc(F)c1)N1CC[C@@H]2[C@H](CO)Nc3ccc(-c4cccc(F)c4)cc3[C@@H]21` as the compound, how does the outcome read?
A: inactive

Q: For `Cc1nc2nc(SCC(=O)N3CCOCC3)nn2c(C)c1Cc1ccccc1`, which outcome is on record?
A: inactive

Q: With `O=C(C1CCOCC1)N1CC[C@@H]2[C@H]1c1cc(Br)ccc1N[C@@H]2CO` as the compound, how does the outcome read?
A: inactive

Q: With `CC(=O)c1c(C)[nH]c(C(=O)Nc2cccnc2)c1C` as the compound, how does the outcome read?
A: inactive

Q: Which outcome does the source give for `Cc1c(OC(C)C(=O)NCC2CCC(C(=O)O)CC2)ccc2c1oc(=O)c1ccccc12` (stereo unspecified) here?
A: inactive

Q: For `O=C(C[C@@H]1C[C@H]2c3cc(NC(=O)c4cccnc4)ccc3O[C@H]2[C@@H](CO)O1)NCc1cc(F)ccc1F`, which outcome is on record?
A: inactive

Q: Which outcome does the source give for `O=C(Nc1ccc(F)c(F)c1)C1CCN(S(=O)(=O)c2cccs2)CC1` here?
A: inactive

Q: Which outcome does the source give for `C=CCn1c(SCc2c(C(=O)OC)sc(N)c2C(=O)OC)nnc1-c1ccc(Br)cc1` here?
A: inactive

Q: For `Cc1cccc(C(=O)NC2CCN(CC(=O)Nc3ccccc3Cl)CC2)c1`, which outcome is on record?
A: inactive

Q: For `COc1ccc(C2c3c(oc4ccc(Cl)cc4c3=O)C(=O)N2CCN2CCOCC2)cc1` (stereo unspecified), which outcome is on record?
A: inactive

Q: With `O=C(c1ccccc1F)N1CC[C@@H]2[C@H]1c1cc(Br)ccc1N[C@@H]2CO` as the compound, how does the outcome read?
A: inactive

Q: With `CN1c2ccc(-c3ccccc3)cc2[C@H]2[C@H](CCN2C(=O)Cc2ccccn2)[C@H]1CO` as the compound, how does the outcome read?
A: inactive

Q: For `COCCNC(=O)C[C@@H]1CC[C@@H]2[C@H](COc3ccc(NC(=O)Nc4cccc(F)c4)cc3C(=O)N2C)O1`, which outcome is on record?
A: inactive

Q: For `C[C@@H]1CN([C@H](C)CO)C(=O)c2cc(C#Cc3cccnc3)cnc2O[C@H]1CN(C)S(C)(=O)=O`, which outcome is on record?
A: inactive

Q: For `COc1ccc(-c2cc(NC=O)c3ncc(-c4cccc(C(=O)N(C)C)c4)n3c2)cn1`, which outcome is on record?
A: inactive

Q: For `COc1cccc(NC(=O)N2C[C@H](O)COC[C@@H]3O[C@@H](CC(=O)N(C)C)CC[C@H]32)c1`, which outcome is on record?
A: inactive

Q: Which outcome does the source give for `O=C(Nc1ccc(N2CCOCC2)c(Cl)c1)c1cccnc1` here?
A: inactive

Q: With `Fc1ccc(-c2ccc3c(c2)C2CC3CCN2)cc1` (stereo unspecified) as the compound, how does the outcome read?
A: inactive
